BCR signal inh = qHTS Assay to Find Inhibitors of Chronic Active B-Cell Receptor Signaling; ABC-DLBCL IkBa-CBG/CBR reporter, luminescence ratio, 4 h; Potency, µM (highest dose often 46.1 µM), for inactives: top-dose activity change, negative = inhibition, usual class: inhibitors; actives 0.05% (n = 340,000); active = well fitted inhibition curve with a large enough effect in the signal ratio, with a control signal flat, not every such curve was filed as active; inconclusive = small, poorly fitted or top-dose-only effect, or effect the other way, or a change in a side signal; the % refers to the signal ratio;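 note: plate controls were basal doxycycline-induced cells for no effect and cells given 10 µM MG132 for full effect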
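Doxycycline induced both beetle luciferases in TMD8 lymphoma cells; IKK-driven degradation limits the IkappaBalpha-fused green signal, while red luminescence normalises for cell number and nonspecific effects. Compounds tested up to 46 uM, 4 hrs.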
B2AR arrestin = qHTS assay of beta-arrestin-biased ligands of beta2-adrenergic receptor. Beta-2 adrenergic receptor (Homo sapiens), P07550. beta-arrestin recruitment to beta2AR, cell-based reporter. Potency, µM (doses to about 46.1 µM), inactives show top-dose activation, actives largely listed as activators. actives 0.02% (n = 330,000). AID 492947, 2010;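 note: 0% = DMSO controls and full agonism = EC100 isoproterenol or metaproterenol; nearly all actives have a fitted effect of over 65% in size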
Anesthetic bind = qHTS Assay for Identification of Novel General Anesthetics. Ferritin light chain (Equus caballus), P02791. apoferritin/1-aminoanthracene competitive binding, fluorescence. Potency, µM (series often up to 77.5 µM), for the others: at the top dose activity change, negative = displacement, usual class: inhibitors. actives 0.074% (n = 350,000). AID 485281, 2010; note: nearly all actives have a fitted effect of over 20% in size
Target sequence (P02791 2-175 limits assumed): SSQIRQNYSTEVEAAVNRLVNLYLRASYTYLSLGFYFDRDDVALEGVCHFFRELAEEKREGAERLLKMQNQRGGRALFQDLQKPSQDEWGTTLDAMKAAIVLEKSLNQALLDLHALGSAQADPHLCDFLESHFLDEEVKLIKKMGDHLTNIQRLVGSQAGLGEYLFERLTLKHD
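Concentration-response curves derived by four-parameter Hill fitting of normalized fluorescence, where compounds displaced 1-AMA from 10 uM horse apoferritin following a brief 10 min room-temperature incubation; propofol titration acted as positive control.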
Pin1 inhibitor = qHTS Assay to Find Inhibitors of Pin1; Pin1 FP peptide displacement, HiFluor488, 10 min; Potency, µM (titrated, usually from 115 µM), inactives show at the highest dose activity, negative = inhibition, actives largely listed as inhibitors; actives 0.009% (n = 390,000); active = well fitted inhibition curve with a large enough effect in the polarisation, with a control signal flat, not every such curve was filed as active; inconclusive = small, poorly fitted or top-dose-only effect, or effect the other way, or a change in a side signal; inactive = no such curve, though single readings can be large or run the other way; the % refers to the polarisation
Target sequence (Q13526 whole entry, looked up): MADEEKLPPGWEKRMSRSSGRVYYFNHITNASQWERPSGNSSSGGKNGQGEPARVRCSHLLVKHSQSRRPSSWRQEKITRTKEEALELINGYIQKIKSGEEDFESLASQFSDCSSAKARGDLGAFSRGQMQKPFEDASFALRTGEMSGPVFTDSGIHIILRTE
FEN1 inh = qHTS Assay for the Inhibitors of Human Flap endonuclease 1 (FEN1); P39748; Recombinant FEN1 flap cleavage, fluorescence, 15 min; Potency, µM (series often up to 114 µM), for the others: at the highest dose activity change, negative = inhibition, most hits filed as inhibitors; actives 0.35% (n = 390,000); note: nearly all actives have a fitted effect of over 65% in size
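In this screen, 50 nM flap DNA substrate was added to 10 nM FEN1 pretreated with compound for 15 min at room temperature; cleavage was followed with reads at 0 and 15 min, and Hill fitting gave concentration–response parameters.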
PGK inhibitor = qHTS Assay to Find Inhibitors of Phosphoglycerate Kinase. PGK/GAPDH coupled, Kinase-Glo luminescence, 60 min. Potency, µM (doses to about 57.5 µM), for inactives: top-dose activity change, negative = inhibition, actives largely listed as inhibitors. actives 0.043% (n = 380,000). Phosphoglycerate kinase, glycosomal (Trypanosoma brucei brucei), P07378; note: nearly all actives have a fitted effect of over 60% in size
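Recombinant glycosomal PGK reaction used 1,3-bisphosphoglycerate generated in-well by GAPDH (100nM final) in 100mM TEA pH 7.6, 5mM MgCl2, 0.01% Tween-20. After 60 minutes at room temperature, ATP was read by Kinase-Glo Plus luminescence end-point.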
* hit, by the source's call; i = inactive; ? = inconclusive; . = no result given. A selection: hits, their analogues and other compounds. The true share with any hit is near 0.45%. Unless noted, calls come from the whole dose curve; as a rule, active = well fitted curve in the direction sought with a large enough effect; inconclusive = small, poorly fitted or top-dose-only effect, or another doubt; inactive = no such curve, though single readings can be large; an effect the other way counts as inactive or inconclusive. Unless noted, % is set by controls: 0 for no effect and ±100 for the full control effect; potency is the fitted concentration of half-maximal effect.

SMILES | BCR signal inh | B2AR arrestin | Anesthetic bind | Pin1 inhibitor | FEN1 inh | PGK inhibitor
CCCCCCC[n+]1ccc(/C=C/c2c[nH]c3ccccc23)c2ccccc21 | . | . | . | . | 25.1µM* | .
C=CCn1c(SCc2nc3sc(C(=O)O)c(C)c3c(=O)[nH]2)nnc1-c1ccc(C(C)(C)C)cc1 | -7.1% | -0.9% | -9.6% | -13.6% | 44.7µM* | -16.6%
CCCSC1=N/C(=C\C=C\c2ccco2)C(=O)S1 | 4.0% | -0.4% | ? | -15.3% | 50.1µM* | ?
Cc1nn(-c2ccccc2)c(C)c1/C=N/NC(=O)c1cc(-c2cccs2)[nH]n1 | 18.4µM* | 2.0% | -22.7% | 15.6% | -20.5% | -2.1%
COc1ccc(-c2noc(CSc3nc(N)c(-c4ccccc4)c(=O)[nH]3)n2)cc1 | 16.4µM* | 0.3% | 0.9% | -0.1% | -8.1% | -5.4%
CN1CCOc2ccc(S(=O)(=O)N3CCN(S(=O)(=O)c4c(F)cccc4F)CC3)cc21 | ? | -0.3% | . | 2.1% | . | .
CCC(NC(C)C)C(O)c1ccc(O)c(O)c1 (stereo not given) | -19.3% | 3.16µM* | 1.5% | -14.8% | ? | 1.0%
Nn1c(SCC(=O)Nc2ccc3c(c2)OCO3)nnc1C1CCCCC1 | . | . | 5.01µM* | -0.4% | 0.0% | 8.0%
CCCNC(=O)c1ccc2c(=O)c(O)c(-c3ccc(Cl)c([N+](=O)[O-])c3)[nH]c2c1 | ? | 0.3% | -7.4% | -10.2% | ? | -3.3%
Oc1ccccc1/C=N/Nc1nc2ccccc2o1 | ? | 14.1µM* | 7.6% | -6.4% | 5.4% | -4.1%
Cc1onc(-c2ccccc2)c1C(=O)Nc1ccc(S(=O)(=O)Nc2nccs2)cc1 | ? | -0.9% | 2.8% | 0.3% | -4.7% | i
O=C(Nc1cccc2ccccc12)c1cc2c(cc1Br)OCO2 | 11.2µM* | -0.1% | 4.6% | 1.2% | 1.1% | -10.7%
Cn1c(=O)c(NCCc2ccccc2)c2c3c(cccc31)C(=O)c1ccccc1-2 | 19.7% | 0.5% | 42.1% | ? | 56.2µM* | -1.0%
Cc1ccc(-c2nnc(N3CCC(C(N)=O)CC3)s2)cc1 | . | . | . | -7.8% | . | .
CCNC(=S)N/N=C1\C(=O)c2cccc3cccc1c23 | ? | 0.1% | -12.5% | 4.6% | -1.5% | 9.8%
Nc1nc(=S)c2ncn(C3OC(CO)C(O)C3O)c2[nH]1 (stereo not given) | ? | -0.9% | 2.9% | . | 89.1µM* | ?
Brc1cccc[n+]1CCCC[n+]1ccccc1Br | . | . | . | . | 79.4µM* | .
Cc1nc2ccc(S(=O)(=O)N3CCN(S(=O)(=O)c4c(F)cccc4F)CC3)cc2s1 | . | . | . | -9.2% | . | .
CCOC(=O)c1ccc(CC(=O)c2ccc(O)c(O)c2O)o1 | 22.2% | -0.3% | -10.4% | -10.3% | 14.1µM* | -2.5%
C=Cc1ccc(Cn2nc(-c3ccc(C)cc3)ccc2=O)cc1 | -5.9% | 0.4% | 15.8µM* | ? | -21.4% | -8.3%
